Screening results as filed in PubChem BioAssay.
CHT block = human CHT choline transport inhibition; CHT-expressing cells, membrane potential dye, choline response; hits give low values; Q9GZV3; B-score at 10 µM; actives 0.86% (n = 310,000);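 active means B-score over 3 SD under the library average, and starting fluorescence ratio not unusually high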;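 further: choline stimulus applied at its EC90 after an EC20 pre-addition; B-score computed on integrated fluorescence ratio after choline addition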
ALR H2O2 inh = human ALR oxidase inhibition via reduced H2O2; P55789; purified ALR, DTT oxidation, H2O2 HRP-luminol luminescence; inhibition, % (concentration not given with the values); actives 3.8% (n = 290,000);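 active means mean replicate inhibition above about 79%, with every replicate also reaching it, limit read from the data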
Target sequence (P55789 whole entry, looked up): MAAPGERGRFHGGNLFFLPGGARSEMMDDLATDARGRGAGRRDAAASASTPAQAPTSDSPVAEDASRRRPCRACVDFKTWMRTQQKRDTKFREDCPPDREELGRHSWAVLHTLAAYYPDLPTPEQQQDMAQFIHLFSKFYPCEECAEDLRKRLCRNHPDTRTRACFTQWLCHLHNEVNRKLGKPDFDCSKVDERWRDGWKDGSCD
AI-2 QS mod = modulators of Vibrio harveyi AI-2 quorum sensing system; Vibrio harveyi JMH597 AI-2 luminescence/OD600 ratio, 9 h; hits give low values; strain lacks LuxN and CqsS sensors; 0 = neutral-control median; AID 2094; actives 0.4% (n = 300,000); activity change, % at 7.5 µM; in the data active means activity change below about -75%, passing the limit was not always enough;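 further: luminescence divided by OD600 gain over 9 h not by final OD600 alone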
PREPL inhibitor = human PREPL enzyme inhibition; actives 0.68% (n = 320,000); Q4J6C6; AID 2751; inhibition, % at 5.96 µM; recombinant PREPL, fluorescence polarization activity-based probe; in the data active means inhibition above about 43%;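 further: 0% = enzyme with DMSO and 100% = wells lacking enzyme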
CHT PAM = allosteric activators of human choline transporter CHT; actives 0.49% (n = 310,000); Q9GZV3; CHT-expressing cells, membrane potential dye, choline EC20; hits give high values; LV-AA mutant CHT in HEK293 cells; AID 488977; B-score at 10 µM;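 active means initial fluorescence not abnormally high and integrated response B-score, plate-corrected, over 3 SD above library mean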
Starred values were filed as active, the others as inactive; i = inactive; ? = inconclusive; . = not tested or not shown; ! = not active in a repeat. In the library only some 5% were active in any assay of this set; here they are far more common.

SMILES | CHT block | ALR H2O2 inh | AI-2 QS mod | PREPL inhibitor | CHT PAM
CCc1ccc(CNc2ccc(O)cc2)cc1 | i | 83.6* | 29.1 | 8.5 | i
O=C(O)CC/C(=C\c1ccccc1[N+](=O)[O-])c1nc2ccccc2s1 | i | 96.5* | 18.5 | 13.8 | i
CN(C)c1ccc(C(O)P(=O)(OC2CCCCC2)OC2CCCCC2)cc1 (stereo not given) | i | 96.8* | . | -0.9 | i
COc1ccc(N=c2sc3ccccc3n2C)cc1 | i | 98.4* | 16.3 | 35.7 | i
COc1ccc(C(=O)c2nccc3cc(OC)c(OC)cc23)cc1OC | . | -25.4 | . | 31.5 | .
O=C(/C=C/c1ccco1)NC(=S)NNC(=O)c1ccco1 | i | 97.9* | -31.9 | 7.9 | i
Cc1cc(N2C(=O)C(O)=C(C(=O)c3ccco3)C2c2cccc(Oc3ccccc3)c2)no1 (stereo not given) | i | 93.9* | 30.4 | 6.7 | i
Cc1ccccc1CN(C)C(=O)COC(=O)CSc1ccc([N+](=O)[O-])cc1 | i | 98.8* | 19.8 | -0.2 | i
CC(C)OP(=O)(c1ccc(N(C)C)cc1)C(O)c1ccc(C(C)C)cc1 (stereo not given) | i | -6.5 | 17.8 | -5.3 | i
CC(=O)Nc1ccc(SCC(=O)Nc2ccccc2-c2ccccc2)cc1 | i | 98.4* | 9.4 | -3.1 | i
Cc1ccc(NC(=O)CN(C)Cc2cccs2)cc1Cl | i | -6.4 | . | -14.4 | i
Nc1ccc(-c2ccc(C(=O)O)s2)cn1 | i | -9.1 | 43.2 | 6.9 | i
O=S(=O)(c1ccccc1)N1CCNCC1 | i | -30.8 | 7.3 | -3.8 | i
COc1cc(/C=C2/C(=O)CNC2=O)ccc1O | i | 99.0* | 15.4 | -0.2 | i
O=C(O)c1cccc(N/N=C/c2ccc(OC(F)(F)F)cc2)c1 | i | 4.3 | 19.2 | 0.3 | i
NC(=S)NNC(=O)C12CC3CC(CC(C3)C1)C2 | i | 7.0 | 27.9 | 0.6 | i
CN1CCc2c(sc3nc(SCC(=O)NCc4ccco4)n(-c4ccccc4)c(=O)c23)C1 | i | 34.0 | 15.5 | 5.0 | i
Cc1ccc(NC(=O)c2cccc(NC(=O)/C=C/c3ccco3)c2)cc1C | i | -0.1 | 9.1 | 0.8 | i
CC(C(=O)OCC(=O)N(C)C1(C#N)CCCCC1)N1C(=O)c2ccccc2C1=O (stereo not given) | . | -0.2 | . | 2.5 | .
Cc1ccc2nc(-c3ccc(SCC(=O)O)nc3)[nH]c2c1 | i | 98.5* | 0.4 | 7.1 | i
CCN(C(=O)CSc1nnnn1-c1ccc(Cl)cc1)C1CCS(=O)(=O)C1 (stereo not given) | . | -2.5 | . | 6.8 | .
COC(=O)c1sc(N2C(=O)C(O)=C(C(=O)c3ccc(C)o3)C2c2cccs2)nc1C (stereo not given) | -5.84* | ? | 21.8 | -2.9 | i
CCc1nc(NCc2ccco2)c2oc3ccccc3c2n1 | i | 88.0* | 18.8 | 0.1 | i
Clc1nc(CN2CCCCC2)nc2sc3c(c12)CCCC3 | i | 19.0 | 28.4 | 6.6 | i
COc1ccc(N2CCN(CC(O)c3c[nH]c4ccc(OC)cc34)CC2C)cc1 (stereo not given) | i | 99.9* | 5.9 | 27.9 | i
SMILES | CHT block | ALR H2O2 inh | AI-2 QS mod | PREPL inhibitor | CHT PAM
Cc1nnc(NC(=O)CSc2nnc(CNC(=O)c3ccc(S(=O)(=O)N(C)C)cc3)o2)s1 | i | 0.1 | 18.8 | -6.2 | i
O=C(O)CCCC(=O)Nc1cccc(C(=O)Nc2ccccc2C(=O)O)c1 | i | -3.2 | 18.6 | 4.0 | i
COc1ccc(-c2nn(-c3ccccc3)cc2C(=O)O)cc1N | i | 11.0 | . | 0.7 | i
O=C(COC(=O)C1=COCCO1)Nc1ccc([N+](=O)[O-])cc1C(F)(F)F | . | -9.7 | . | -1.6 | .
Cn1cccc1C(=O)OCc1csc(-c2ccccc2)n1 | i | 95.8* | -8.8 | -9.9 | i
COc1ccc(N2CCN(C(=O)NC34CC5CC(CC(C5)C3)C4)CC2)cc1 | i | 85.4* | 28.8 | 11.4 | i
COc1cccc(-c2nc(CS(=O)(=O)CC(=O)N3CCOCC3)c(C)o2)c1 | i | 21.1 | 12.5 | 1.3 | i
O=C(CSC1CC(=O)N(c2ccc(C(=O)O)cc2)C1=O)Nc1ccc2ccccc2c1 (stereo not given) | i | 99.6* | 6.4 | 17.2 | i
Cc1ccc(N(C(=O)c2cccs2)C2C=CS(=O)(=O)C2)cc1 (stereo not given) | i | 95.7* | 20.1 | -7.8 | i
CN(C)C/C=C(/c1ccc(Br)cc1)c1cccnc1 | i | 1.7 | 16.2 | -21.3 | i
COc1ccc(-c2c(C)nc(N)nc2-c2ccc(OCc3ccc(C)cc3)cc2O)cc1OC | i | -9.7 | 8.1 | 33.8 | i
COCCCNC(=S)Nc1ccc(N2CCCCC2)cc1 | i | 97.5* | 11.5 | -1.7 | i
CN(C)S(=O)(=O)c1ccc(C(=O)NC(=O)CSc2ccccc2)cc1 | i | 6.5 | 10.5 | 0.1 | i
O=C(Cc1ccccc1)NNc1c2ccccc2nc2ccccc12 | i | 98.5* | 24.5 | 1.8 | i
O=C(O)c1ccc(N/N=C/c2cccc(C(F)(F)F)c2)cc1 | i | 14.4 | -93.5* | -9.0 | i
CCN(CC)c1ccc(NC(=O)C2CCCN(S(=O)(=O)c3cnc[nH]3)C2)c(C)c1 (stereo not given) | i | 100.8* | 30.5 | 0.5 | i
CC(C)COc1cccc(-c2cc(C(=O)N/N=C/c3ccncc3)c3ccccc3n2)c1 | i | -7.3 | 30.8 | . | i
CC(C)=C1C(=O)NN(c2ccc(F)c(Cl)c2)C1=O | i | 94.2* | 35.4 | 19.2 | i
CC(=O)c1ccc(N/N=C2/CCCNC2=O)cc1 | i | 99.4* | 3.2 | 25.2 | i
CCCCc1c(O)nc(SCC(=O)c2ccccc2)[nH]c1=O | i | 98.6* | 28.7 | 3.8 | i
Cc1ccc(NC(=S)N(Cc2cccc(Br)c2)CC2CCC(C(=O)O)CC2)cc1Cl (stereo not given) | i | -2.9 | 42.9 | -5.6 | i
O=C(Nc1ncc([N+](=O)[O-])s1)c1ccccc1Br | i | 97.0* | 38.7 | 2.2 | i
Cc1cc2nc(CS)[nH]c2cc1C | i | 98.8* | 12.8 | 10.3 | i
COc1ccc(C(=O)N2CCN(CCCc3ccccc3)CC2)cc1OC | i | -16.7 | 11.0 | 13.4 | i
O=C(CSc1nnc(-c2cnccn2)n1Cc1ccco1)c1ccccc1 | i | 87.2* | 5.5 | -6.2 | i
CCN(CC)c1ccc(NC(=O)COC(=O)CSc2ccc(Br)cc2C)cc1 | i | 98.9* | 36.6 | 16.2 | i
